# Bioassay records from PubChem BioAssay.
# In the library only some 1.3% were active in any assay of this set; here they are far more common.
# S1P2 ag – activates the human S1P2 receptor; O95136; S1P2-expressing cell line, agonist reporter read-out; activation, % at 4.5 µM; 0.46% of 97,000 active; AID 729; in the data active = activation above about 16%;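 note: 0% = vehicle low control and 100% = maximal reference agonist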
# Phagocyt inh – blocks phagocytosis by macrophages; AID 1029; inhibition, % at 5 µM; J774A.1 macrophage IgG-bead phagocytosis, imaging; 0.07% of 110,000 active;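 active = inhibition above the mean of the plate negative controls plus 5 SD, cut at about 13% in these data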;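 note: phagocytic index as fraction of beads internalized from green versus red external bead signal; plate controls were DMSO negative control for no effect and cytochalasin-D positive control for full effect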
# Candida biofilm – kills Candida albicans biofilms; C. albicans biofilm + clotrimazole, Alamar Blue; inhibition, % at 6 µM; 0.14% of 85,000 active;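 active = inhibition above 20%; inactive = inhibition below 20%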;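 note: preformed 24 hr biofilms exposed to compound for 48 hr; 0% = biofilm without compound and 100% = blank killed by clotrimazole plus chlorhexidine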
# GALR2 ag – agonists of human galanin receptor 2 (GALR2) | 0.48% of 140,000 active | GALR2-expressing cells, agonist activation read-out | O43603 | AID 803 | activation, % (concentration not given with the values); in the data active = activation above about 5%, passing the limit was not always enough;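 note: 0% = vehicle buffer wells and 100% = reference agonist at full effect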
# GALR2 blocker – GALR2 (human) receptor antagonism. GALR2-expressing cells, antagonist mode. 0.39% of 140,000 active. inhibition, % at 4 µM. O43603;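 note: cells stimulated with galanin 1-16 at roughly its EC80; 0% = agonist challenge control and 100% = basal control without agonist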
# S1P2 antag – S1P2 (human) receptor antagonism; 0.21% of 97,000 active; O95136; inhibition, % at 5 µM; cell-based S1P2 antagonist assay, inhibition at 5 uM; in the data active = inhibition above about 45%;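 note: CRE beta-lactamase reporter cells expressing human S1P2 stimulated with S1P; 0% = agonist at EC80 alone and 100% = agonist plus reference antagonist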
# GALR2 blk conf – GALR2 (human) antagonism confirmed. shares compounds with GALR2 blocker. inhibition, % at 4 µM. 60% of 480 active. AID 866. GALR2-expressing cells, antagonist mode, inhibition;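 note: cells stimulated with galanin at about its EC80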
# BLA inh counter – counter-screen for GALR2 antagonists: beta-lactamase reporter inhibitors | shares compounds with GALR2 blocker | CHO NFAT-BLA reporter, beta-lactamase FRET, thapsigargin-stimulated | inhibition, % at 4.2 µM | 36% of 480 active | AID 867;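 active = inhibition above the mean inhibition across tested compounds plus 3 SD, cut at about 27% in these data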;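 note: 0% = 500 nM thapsigargin stimulated wells and 100% = unstimulated BSA only wells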
# * hit, by the source's call; · = not tested or not shown; ! = a repeat was not active. Cut-off read from the data, not from the text of the source, unless noted: active = inhibition above about 27%; inactive = the rest.
SMILES,S1P2 ag,Phagocyt inh,Candida biofilm,GALR2 ag,GALR2 blocker,S1P2 antag,GALR2 blk conf,BLA inh counter
COc1cc(Nc2cc(C)nc3ncnn23)cc(OC)c1,·,0,-8,-2,30*,·,4,5
COc1cccc(CN2C(=O)c3cccc(N)c3C2=O)c1,·,-1,·,2,31*,·,8,12
NC(=O)c1sc2nc(-c3ccco3)ccc2c1N,-5,0,·,0,-21,14,·,·
Cc1cccc(NC2=C(Cl)C(=O)OC2NC(=O)c2ccccc2)c1 (stereo not drawn),-2,2,5,-1,-7,-17,·,·
CCN(C(=O)Cn1c(=O)oc2ccccc21)C1CCS(=O)(=O)C1 (stereo not drawn),1,-2,4,-1,-7,-26,·,·
CCOc1ccc(C2=Nn3c(nnc3-c3ccco3)SC2)cc1,-3,·,5,-2,3,-23,·,·
CCN(CC)CCN1C(=O)c2oc3ccc(F)cc3c(=O)c2C1c1ccncc1 (stereo not drawn),·,·,0,·,·,·,·,·
OCCCc1nc2n(n1)C(c1ccccc1Cl)C=C(c1cccs1)N2 (stereo not drawn),-13,-1,8,1,28*,24,17,23
Fc1ccc(SCCc2ccncc2)cc1,-5,0,8,-3,32*!,18,6,0
Cn1c(=O)c(C(=O)CN2CCOCC2)c(N)n(Cc2ccccc2)c1=O,-2,·,-3,-2,0,10,·,·
